In the library only some 5.4% were active in any assay of this set; here they are far more common.
ALR H2O2 inh – inhibitors of human sulfhydryl oxidase ALR; 3.8% of 290,000 active; purified ALR, DTT oxidation, H2O2 HRP-luminol luminescence; inhibition, % (test concentration not listed); AID 485317; P55789;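 active = mean replicate inhibition above about 79%, with every replicate also reaching it, limit read from the data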
Target sequence (P55789 whole entry, looked up): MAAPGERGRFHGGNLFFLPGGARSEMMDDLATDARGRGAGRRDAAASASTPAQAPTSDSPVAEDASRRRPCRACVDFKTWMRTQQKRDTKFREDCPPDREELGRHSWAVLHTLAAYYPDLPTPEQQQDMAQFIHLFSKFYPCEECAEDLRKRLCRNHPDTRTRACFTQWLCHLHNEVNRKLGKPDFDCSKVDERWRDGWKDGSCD
M18AAP inhibitor – blocks P. falciparum M18 aspartyl aminopeptidase. inhibition, % at 7.35 µM. 1.2% of 290,000 active. AID 1822. recombinant PfM18AAP, H-Glu-NHMec fluorogenic cleavage;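 active = inhibition above the campaign mean inhibition over all tested compounds plus 3 SD, cut at about 28% in these data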;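 also: 0% = plate median of test compound wells and 100% = 2 mM ZnCl2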
GASC-1 inh – blocks human GASC-1 demethylase activity; Q9H3R0; GST-JMJD2C(1-420) H3K9me3 demethylation, DELFIA europium; inhibition, % at 2.35 µM; 0.069% of 330,000 active;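 active = more than half of a compound's replicate wells show inhibition beyond 50%, single wells judged on their own value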;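 also: signal counts dimethyl H3K9 product captured on neutravidin plate; 0% = median of DMSO wells and 100% = 0.3 times that DMSO median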
Target sequence (Q9H3R0 1-420 limits assumed): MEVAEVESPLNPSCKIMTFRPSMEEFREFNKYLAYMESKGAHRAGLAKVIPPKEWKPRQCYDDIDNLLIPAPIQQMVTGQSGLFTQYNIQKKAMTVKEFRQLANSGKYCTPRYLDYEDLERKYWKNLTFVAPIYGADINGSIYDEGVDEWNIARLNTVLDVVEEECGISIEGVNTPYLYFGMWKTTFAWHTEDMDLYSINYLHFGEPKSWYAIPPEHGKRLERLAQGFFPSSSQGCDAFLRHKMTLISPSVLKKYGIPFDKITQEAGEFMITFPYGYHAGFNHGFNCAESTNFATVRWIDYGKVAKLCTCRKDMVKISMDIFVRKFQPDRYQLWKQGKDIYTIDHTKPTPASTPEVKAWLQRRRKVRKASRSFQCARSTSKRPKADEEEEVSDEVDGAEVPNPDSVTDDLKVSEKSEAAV
MIN6 prolif – induces beta-cell replication in MIN6 cells | MIN6 cells proliferation, ATPlite luminescence, 48 h; cells starved in 0.2% serum; 100% = growth in 10% serum | proliferation, % at 10 µM | 0.29% of 330,000 active;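 active = compounds whose signal lies at least 3.5 SD above the mean of all wells on their plate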;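 also: 0% = DMSO-treated cells in low-serum medium and 100% = 10% serum control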
SMARCA2 act – SMARCA2 function activation, primary screen; 1% of 370,000 active; MG213 cells, MMTV-luciferase reporter, dexamethasone, overnight; activation, % at 9.1 µM; in the data active = activation above about 7.8%;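 also: 0% = vehicle wells and 100% = reference activator wells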
Granule exo inh – blocks lytic granule exocytosis; TALL-104 LAMP-1 surface exposure, flow cytometry; cells stimulated with thapsigargin and PMA; inhibition, % at 10 µM; 0.66% of 360,000 active; AID 651702;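 active = inhibition above about 55%, limit read from the data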
SMARCA2 conf – SMARCA2 activation, confirmation screen. shares compounds with SMARCA2 act. MG213 cells, MMTV-luciferase with dexamethasone, luminescence, overnight; MG213 cells expressing E1A, Rb sequestered; DMSO wells 0%, reference activator 100%. activation, % at 9.1 µM. 30% of 3,500 active. AID 652260;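 active = activation above its plate's cutoff, the mean activation of tested wells plus 3 SD, cut at about 7.9% in these data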
GAL4-VP16 Luc – counter-screen for SMARCA2 activators: GAL4-VP16 luciferase reporter activation | shares compounds with SMARCA2 act | HEK293 GAL4-VP16 pG5luc reporter, luciferase luminescence; scaled: DMSO wells 0%, SAHA wells 100% | activation, % at 9.1 µM | 41% of 3,500 active | AID 686939;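 active = activation above the solvent-only control well mean plus 3 SD, averaged across control plates, cut at about 5.2% in these data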
Numbers without * were called inactive; nt = no result shown.

SMILES	ALR H2O2 inh	M18AAP inhibitor	GASC-1 inh	MIN6 prolif	SMARCA2 act	Granule exo inh	SMARCA2 conf	GAL4-VP16 Luc
CCCc1cc(=O)[nH]c(Nc2ccc(Cl)cc2)n1	-5.9	4.1	-27.6	-1.2	-1.6	0.7	nt	nt
Cc1ccc2c(c1)N(CC(=O)NCC(C)c1ccccc1)C(=O)c1cccnc1O2 (stereo unspecified)	-2.2	1.9	-0.2	-4.9	12.1*	0.8	-2.8	-0.1
CC(C)c1[nH]nc2c1C(c1cccc(C(F)(F)F)c1)N(Cc1ccccc1)C2=O (stereo unspecified)	nt	nt	nt	nt	-8.5	nt	nt	nt
C#CCNC(=O)/C=C/c1ccc(OC)cc1	2.4	0.8	-3.6	-0.3	5.4	-7.4	nt	nt
CCOC(=O)C1=C(C)N=c2s/c(=C/c3ccc(OCC(=O)O)cc3)c(=O)n2C1c1cc(OC)c(OC)c(OC)c1 (stereo unspecified)	11.9	18.6	8.4	-1.2	9.1*	16.2	-2.4	0.7
COCCCn1c(=O)/c(=C\c2ccccc2OC(F)F)s/c1=C(/C#N)C(=O)NC(C)C	-1.8	0.1	-0.6	1.4	14.0*	3.0	4.8	1.8
COC(=O)[C@]12C[C@H](CC(=O)NCCCN3CCCC3=O)C(=O)N(Cc3ccco3)C1=C[C@H](C(C)(C)C)O[C@@H]2C	nt	nt	nt	nt	-6.0	nt	nt	nt
CC1(c2nnnn2C2CCCCC2)CCCC(=O)N1CCc1ccc(O)cc1 (stereo unspecified)	nt	nt	nt	nt	-3.6	nt	nt	nt
Cc1cc(C)cc(N=C2NC(=O)/C(=C/c3cccs3)S2)c1	-1.2	0.8	0.3	-3.6	2.0	0.2	nt	nt
CC(=O)c1ccc(NC(=O)CSc2nc(=O)cc(N)n2-c2ccccc2)cc1	98.6*	3.8	-14.5	-1.2	8.6*	4.3	6.7	8.8*
NS(=O)(=O)c1ccc(NC(=O)CSc2ccccc2)cc1	-7.7	-3.0	0.4	1.3	2.1	10.0	nt	nt
CC(C)C[C@@H](CSc1ccc(Br)cc1)N1CCN(C)CCC1=O	-26.3	nt	9.3	-3.0	8.2*	-7.2	9.0*	9.2*
COc1cc(O)c(C=NN2C(=O)CSC2=S)c(OC)c1	nt	nt	nt	nt	-2.8	7.0	nt	nt
N/C(=N\OC(=O)c1ccc2c(c1)OCO2)c1ccc(Cl)cc1	8.8	1.2	8.8	-3.7	8.9*	-7.5	10.2*	6.8*
O=[N+]([O-])c1ccccc1N/N=C\c1ccccc1F	-14.3	-2.0	3.2	-2.5	9.1*	8.1	8.9*	14.3*
C[C@@H]1COc2cc(N3CCC[C@H]3CO)ccc2S(=O)(=O)N1	nt	nt	nt	nt	8.0*	-3.1	-4.2	-0.9
COC(=O)c1sc2ccccc2c1N	nt	8.3	8.0	4.6	2.9	-2.5	nt	nt
COc1cccc(-c2nc(CS(=O)(=O)CC(=O)NCCCN3C(C)CCCC3C)c(C)o2)c1 (stereo unspecified)	10.7	-9.0	-2.9	6.7	-1.7	-14.3	nt	nt
OC1CCN(c2c3c(nc4cc(-c5cccc(F)c5)nn24)CCCC3)CC1	1.7	0.5	-1.7	-2.4	2.5	-1.3	nt	nt
CN(C)Cc1cc(C(C)(C)C)cc(C(C)(C)C)c1O	-5.2	-3.4	-7.6	-1.7	-1.4	9.3	nt	nt
CCCN1CC=C2C(C#N)=C(N)C(C#N)(C#N)C(c3cccc(OC)c3OC)C2C1 (stereo unspecified)	15.4	-1.9	-2.5	-1.7	-0.1	5.7	nt	nt
NNc1nc(-c2ccccc2)cc(-c2ccccc2)n1	-12.1	12.4	-3.7	-2.3	-0.1	6.4	nt	nt
Cc1cc(Cl)c2oc(C(=O)NCCC3CCCCO3)c(C)c2c1 (stereo unspecified)	-1.1	1.1	0.6	3.5	8.9*	-0.9	3.4	4.8
Cc1ccccc1-c1nc2cc(N)ccc2o1	-71.8	-1.2	1.4	-2.3	2.2	-1.7	nt	nt
O=S(=O)(Cc1ccccc1Cl)CC(O)COc1ccccc1Cl (stereo unspecified)	-1.5	1.4	3.6	0.9	8.4*	-0.2	-3.8	2.3
SMILES	ALR H2O2 inh	M18AAP inhibitor	GASC-1 inh	MIN6 prolif	SMARCA2 act	Granule exo inh	SMARCA2 conf	GAL4-VP16 Luc
CC(C)C(=O)Nc1ccc(NC(=O)c2ccco2)cn1	-14.0	2.1	4.2	-2.9	8.1*	1.5	4.7	2.4
Cc1ccc(S(=O)(=O)N2CCN(c3nc(CN4CCCC4)nc4sc(C)c(C)c34)CC2)cc1	-4.2	nt	-4.4	-7.6	6.7	-1.2	nt	nt
CC(=O)c1nn(-c2cccc(Br)c2)cc1C(=O)c1ccco1	-7.0	7.2	0.6	1.0	8.4*	-0.4	-2.9	1.4
c1ccc(CSc2ccc(-c3ccc4c(c3)OCO4)nn2)cc1	-2.4	-9.8	0.8	0.0	10.9*	0.1	7.9*	5.0
COC(=O)c1c(-c2cccnc2)csc1NC(=O)c1cc(C)on1	nt	17.9	7.4	-4.5	10.3*	4.4	18.6*	14.1*
O=C(NC1CC1)c1ccc2c(c1)N(Cc1ccccc1)CCS2	70.8	2.5	9.6	-0.8	-2.1	-20.8	nt	nt
CN1CCCN(C(=O)CSc2nnc(-c3cccnc3)n2C2CCCCC2)CC1	nt	nt	nt	nt	0.5	nt	nt	nt
CC(=Nc1ccccc1)C1=C(O)CSC1=O	-16.6	7.3	11.4	0.4	8.6*	-1.0	2.5	3.7
COc1cccc(N2CCN(c3nc(-c4ccccc4C)cc(=O)[nH]3)CC2)c1	3.7	-12.8	25.6	-4.8	13.3*	-2.9	36.0*	1.3
Cc1nn(-c2ccccc2)c(C)c1/C=N/NC(=O)c1[nH][nH]c(=O)c1C	nt	nt	nt	nt	-1.0	nt	nt	nt
Fc1ccc(-c2n[nH]c(=S)n2N=Cc2cccc(OCc3ccccc3)c2)cc1	nt	nt	nt	nt	9.9*	nt	3.8	1.0
COCCCNC(=O)CSc1nnc(-c2cccnc2)n1C1CCCCC1	nt	nt	nt	nt	-3.9	nt	nt	nt
COc1cccc(C(=O)N[C@H](C(=O)N2CCC[C@H]2C(=O)NCCc2ccccc2Cl)C(C)C)c1	nt	nt	nt	nt	-2.1	nt	nt	nt
COc1ccc2c(c1)CN1C(=O)N(CC(C)C)S(=O)(=O)CC21 (stereo unspecified)	nt	nt	nt	nt	4.5	nt	nt	nt
COc1cc2c(cc1OC)C(CSc1ccccc1C(=O)O)=NC(C)(C)C2	11.8	5.2	-15.5	1.6	9.3*	-1.9	9.4*	5.8*
CCN(C[C@H]1N[C@@](Cc2ccccc2)(C(=O)OC)[C@H]2C(=O)N(Cc3ccccc3)C(=O)[C@@H]12)C(=O)NC(C)C	0.7	nt	3.3	1.2	9.2*	-6.9	-4.2	1.3
COc1ccc(CN2C(NC(=O)OCc3ccccc3)=NC3=CC(C)(C)n4c(=O)n(-c5ccccc5)c(=O)n4C32)c(OC)c1 (stereo unspecified)	nt	nt	nt	nt	-1.8	nt	nt	nt
COC(=O)[C@H](C(C)C)N(Cc1cn(Cc2ccccc2)nn1)S(=O)(=O)c1ccc(F)cc1Br	nt	nt	nt	nt	-3.7	nt	nt	nt
O=C(C=Cc1ccccc1)CC(c1ccccc1)N1CCOCC1 (stereo unspecified)	nt	nt	nt	nt	8.8*	1.5	7.2	2.8
COC(=O)c1cc2c(c3c4ccccc4n(S(=O)(=O)c4cccc(C)c4)c13)C(=O)N(Cc1ccc(N(C)C)cc1)C2	nt	nt	nt	nt	-5.4	nt	nt	nt
COc1ccccc1C1CCN(Cc2ccc(Cl)cc2Cl)CC1	-69.3	10.2	-8.0	-6.3	0.5	-12.8	nt	nt
